From PubChem BioAssay (NCATS)
Inconclusive results are not listed. A call without a number means that no potency is given here. Calls of active or inactive are those of the source. Calls follow the shape of the dose curve; as a rule, active = well fitted curve in the direction sought with a large enough effect; inconclusive = small, poorly fitted or top-dose-only effect, or another doubt; inactive = no such curve, though single readings can be large; an effect the other way counts as inactive or inconclusive. Peptide text beside a SMILES is read from it. * marks the point of attachment. Hexanoyl = CCCCCC(=O)*

target: Luciferin 4-monooxygenase (Photinus pyralis) (UniProt P08659); assay: Firefly luciferase counterscreen qHTS: Assay Interference Panel against the NCATS CANVASS Library (AID 1347363); settings: purified firefly luciferase, luminescence inhibition, 5 min; series mostly up to 57.5 µM
How it was run: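 Purified P. pyralis luciferase was added to compounds (11-point series) preincubated 15 min at room temperature with substrate containing 0.013 mM D-luciferin and 0.013 mM ATP; luminescence was read after 5 min.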

Sequence of Luciferin 4-monooxygenase (Photinus pyralis) (P08659 whole entry, looked up): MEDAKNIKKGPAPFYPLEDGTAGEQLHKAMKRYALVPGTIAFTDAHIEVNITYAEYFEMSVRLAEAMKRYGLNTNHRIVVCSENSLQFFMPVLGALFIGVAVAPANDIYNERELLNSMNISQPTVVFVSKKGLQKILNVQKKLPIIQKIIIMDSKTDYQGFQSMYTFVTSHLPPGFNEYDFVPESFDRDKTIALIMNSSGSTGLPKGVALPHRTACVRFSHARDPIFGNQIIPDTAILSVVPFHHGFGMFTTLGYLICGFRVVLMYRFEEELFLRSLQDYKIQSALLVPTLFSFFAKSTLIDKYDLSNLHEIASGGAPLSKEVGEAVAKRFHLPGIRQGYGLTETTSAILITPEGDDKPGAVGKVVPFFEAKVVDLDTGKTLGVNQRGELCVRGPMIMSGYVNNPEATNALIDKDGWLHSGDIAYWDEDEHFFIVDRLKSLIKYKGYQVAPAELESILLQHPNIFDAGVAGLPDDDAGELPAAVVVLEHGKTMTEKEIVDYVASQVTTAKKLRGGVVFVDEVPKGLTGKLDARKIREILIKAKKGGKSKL

Compound	Potency
C=C1C[C@]23C=CC(=O)[C@@](C)(CCCC(C)C(=O)N[C@@H](CO)C(=O)O)[C@@H]2C[C@@H]1CC3 (stereo partly drawn)	inactive
COc1cc2ccc(=O)oc2c(O)c1O[C@@H]1O[C@H](CO)[C@@H](O)[C@H](O)[C@H]1O	inactive
C/C(=C\[C@@H](C)CC/C=C/CC/C=C/C(=O)O)[C@@H](O)[C@H](C)C(=O)CCCC1CC(=O)NC(=O)C1	inactive
CO[C@@H](C[C@@H](C)[C@@H](O)/C=C/C=C/CNC(=O)C(C)(C)[C@H](O)\C(C)=C/C=C\C=C\Cc1cnco1)[C@]1(O)[C@@H](C)C(=O)N(C)[C@@]12COC2=O	inactive
C[C@@]12CCC[C@@](C)(C(=O)O)[C@H]1C[C@@H](O)[C@@]13C[C@@H](CC[C@@H]21)[C@](C)(O)C3	inactive
O=Cc1ccc2n1C[C@]1(OC2)O[C@H](CO)[C@@H](O)[C@@H]1O	inactive
C=C[C@@]1(C)CC[C@@H]([C@H](C)C(C)=O)O1	inactive
C/C=C(/CO)C(=O)O[C@@H]1[C@H](O)[C@@H](C(=O)OC)O[C@@H]2C[C@H]3OC(n4cnc5c(N)ncnc54)[C@H](OC)[C@H]3O[C@@]12O (stereo partly drawn)	inactive
C/C=C/[C@H]1[C@H]2C(=O)c3c(O)c(C)c(O)c(C)c3[C@]1(C(=O)O)C(=O)C=C2C	inactive
C[C@@]12C[C@@H](C[C@@H]3C(=O)O[C@@H](c4ccoc4)[C@H](OC(=O)c4ccccc4)[C@@H]31)OC2=O	inactive
C=C1[C@@]2(C)CC3C4(C)CCC(O)C(C)(C)C4CCC3(C)[C@]1(C(=O)OC)C(=O)C(C)(O)C2=O (stereo partly drawn)	inactive
CC(C)=CCC[C@]1(C)[C@H]2CC(=O)[C@@]3(CO3)[C@@H]1C2	inactive
COc1ccc([C@@H]2c3cc4c(cc3C(=O)C(C)C2C)OCO4)cc1OC (stereo partly drawn)	inactive
CC1(C)CC[C@]2(CO)CC[C@]3(C)C(=CCC4[C@@]5(C)CC[C@H](O)C(C)(C)C5CC[C@]43C)C2C1 (stereo partly drawn)	inactive

test system: not listed separately; assay: KB-8-5-11 Cancer Cell Toxicity qHTS against the NCATS CANVASS Library (AID 1347364); settings: KB-8-5-11 MDR cells viability, CellTiter-Glo, 72 h; series mostly up to 46.1 µM; also: nearly all actives have a fitted effect of over 75% in size; also: potency is read from the fitted curve at half-maximal effect
How it was run: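 Terse: KB-8-5-11, 500 cells/well, 72 hr, 37C/5% CO2, 11-pt titration, CellTiter-Glo readout; confirmatory runs ± 1uM tariquidar in medium.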

Compound	Potency
CC(=O)N[C@H](C)c1nc(/C=C/C=C/C(=O)CC2CC(=O)CC[C@]2(C)O)cs1 (stereo partly drawn)	inactive
CN1C(=O)C(=O)N2C(=C[C@]3(c4c[nH]c5ccccc45)c4ccccc4N[C@H]23)C1=O	inactive
CN1CC[C@]23c4ccccc4N[C@H]1[C@]21CCN(C)[C@H]3Nc2ccccc21	inactive
O=C1CC(c2ccc(O)cc2)Oc2ccccc21 (stereo not drawn)	inactive
COC1C(C)OC(OCC23C[C@@H]4[C@H](C)CC[C@H]4C4(C=O)CC2C=C(C(C)C)C34C(=O)O)[C@@H](O)[C@H]1O (stereo partly drawn)	inactive
CN1CC[C@@]2([C@@]34CCN(C)[C@@H]3Nc3ccccc34)c3ccccc3N[C@@H]12	inactive
Cc1cc(O)cc2c1C(=O)c1c(O)cc(O)cc1C2=O	inactive
C=C(Cl)[C@](Cl)(CBr)CC[C@@H](Br)C(C)(C)Cl	9.35 µM (active)
C=C(C)C(=O)O[C@H]1C[C@@]2(C)OC(=CC2=O)/C(C)=C\[C@H]2OC(=O)C(=C)[C@H]12	2.96 µM (active)
C=C[C@]1(C)CC[C@@H]([C@H](C)C(=O)CC=C(C)C)O1	inactive
CC[C@@H]1C[C@@]2(CC)OC(=O)[C@@]3(CC)[C@H](CC)[C@@H]1[C@@H]23	inactive
[C-]#[N+][C@@]12C(=O)[C@@H]3[C@@H](O[C@@]4(C(=O)N(C)c5cccc1c54)C3(C)C)C(=O)[C@@]2(C)C=C	inactive
C[C@@]12CCC[C@@](C)(C(=O)OP(=O)(O)OC[C@H]3O[C@@H](n4cnc5c(N)ncnc54)[C@H](O)[C@@H]3O)[C@H]1C[C@@H](O)[C@@]13C[C@@H](CC[C@@H]21)[C@](C)(O)C3	inactive
CCC(C)=C1OC(=O)[C@H](C)[C@H](O)[C@H](Cc2cccnc2)NC(=O)C(NC(=O)c2ncccc2O)C(C)OC1=O (stereo partly drawn)	inactive
C[C@@]12CCC[C@@](C)(C(=O)O)[C@H]1CC[C@@]13C[C@@H](CC[C@H]12)[C@](C)(O)C3	inactive
O=C1OC(CCO)c2cccc(O)c21 (stereo not drawn)	inactive
C=C1C[C@]23C=CC(=O)[C@@](C)(CCCC(C)C(=O)N[C@@H](CO)C(=O)O)[C@@H]2C[C@@H]1CC3 (stereo partly drawn)	inactive

Compound	Potency
COc1cc2ccc(=O)oc2c(O)c1O[C@@H]1O[C@H](CO)[C@@H](O)[C@H](O)[C@H]1O	inactive
C/C(=C\[C@@H](C)CC/C=C/CC/C=C/C(=O)O)[C@@H](O)[C@H](C)C(=O)CCCC1CC(=O)NC(=O)C1	inactive
CO[C@@H](C[C@@H](C)[C@@H](O)/C=C/C=C/CNC(=O)C(C)(C)[C@H](O)\C(C)=C/C=C\C=C\Cc1cnco1)[C@]1(O)[C@@H](C)C(=O)N(C)[C@@]12COC2=O	inactive
O=C1CC(c2ccc(O)cc2)Oc2cc(O)cc(O)c21 (stereo not drawn)	inactive
O=C1CC(c2ccc(O)cc2)Oc2cc(O)ccc21 (stereo not drawn)	inactive
CN1CC[C@@]23c4ccccc4N[C@@H]1[C@@]21CCN(C)[C@@H]3Nc2ccccc21	inactive
C[C@@]12CCC[C@@](C)(C(=O)O)[C@H]1C[C@@H](O)[C@@]13C[C@@H](CC[C@@H]21)[C@](C)(O)C3	inactive
O=Cc1ccc2n1C[C@]1(OC2)O[C@H](CO)[C@@H](O)[C@@H]1O	inactive
C=C[C@@]1(C)CC[C@@H]([C@H](C)C(C)=O)O1	inactive
C/C=C(/CO)C(=O)O[C@@H]1[C@H](O)[C@@H](C(=O)OC)O[C@@H]2C[C@H]3OC(n4cnc5c(N)ncnc54)[C@H](OC)[C@H]3O[C@@]12O (stereo partly drawn)	inactive
C/C=C/[C@H]1[C@H]2C(=O)c3c(O)c(C)c(O)c(C)c3[C@]1(C(=O)O)C(=O)C=C2C	inactive
C[C@@]12C[C@@H](C[C@@H]3C(=O)O[C@@H](c4ccoc4)[C@H](OC(=O)c4ccccc4)[C@@H]31)OC2=O	inactive
C=C1CCC2C(C)(C(=O)O)CCC(CC/C(C)=C/C(=O)NC(CCC(N)=O)C(=O)O)[C@@]2(C)C1 (stereo partly drawn)	inactive
C=C1[C@@]2(C)CC3C4(C)CCC(O)C(C)(C)C4CCC3(C)[C@]1(C(=O)OC)C(=O)C(C)(O)C2=O (stereo partly drawn)	inactive
CC(C)=CCC[C@]1(C)[C@H]2CC(=O)[C@@]3(CO3)[C@@H]1C2	inactive
CCCCCC(=O)N[C@@H](CC(C)C)C(=O)N[C@H](C=O)CCC(=O)O (Hexanoyl-Leu-Glu-aldehyde)	inactive
CC1(C)CC[C@]2(CO)CC[C@]3(C)C(=CCC4[C@@]5(C)CC[C@H](O)C(C)(C)C5CC[C@]43C)C2C1 (stereo partly drawn)	inactive
